Results on 34 molecules are retold here after the supplement of paper PMC10127200.

Structures can show the parent of a compound that is named as a salt.

This experiment has as its system OVCAR4. Kind of experiment: Euclidean distance of Cell Painting phenotypic profile (signed KS, 77 features) to DMSO centroid (dimensionless distance); 5 or 10 uM (library dependent); higher = stronger phenotypic change vs DMSO (phenoactivity). The following applies: 48 h. In outline: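 Library compounds were applied at 10 or 5 uM, depending on the library, with 0.1% DMSO final, for 48 h to five cancer lines and a healthy fibroblast line. After staining, cells were imaged confocally at 20X across 9 fields per well, and Harmony extracted 77 features, each scored as a signed Kolmogorov-Smirnov statistic against vehicle wells on the same plate. Phenoactivity is the Euclidean distance between each profile and the median vehicle profile, with profiles first plate-position corrected, correlation-weighted and averaged over replicates at the top dose.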
With `O=c1cc(-c2ccccc2)oc2cc(O)c(O)c(O)c12` [Baicalein], the Euclidean distance was 1.08.
Next, `CC[C@H](Nc1ncnc2[nH]cnc12)c1nc2cccc(F)c2c(=O)n1-c1ccccc1` [CAL-101 (Idelalisib. GS-1101)]: 1.56; `C[C@]12CC[C@H](O)CC1=CC[C@@H]1[C@@H]2CC[C@]2(C)C(n3cnc4ccccc43)=CC[C@@H]12` [Galeterone]: 1.04.
As for `CC(=O)Nc1nc(C)c(-c2ccc(Cl)c(S(=O)(=O)NCCO)c2)s1`, the figure is 1.12; as for `OCc1ccccc1` [Benzyl alcohol], 1.19; as for `C[C@]12CCC(=O)C=C1C=C[C@@H]1[C@@H]2CC[C@@]2(C)[C@H]1CC[C@@]21CCC(=O)O1` [Canrenone], 1.05.
`CN1C2CCCC1CC(NC(=O)c1nn(C)c3ccccc13)C2` (centres undefined) [Granisetron HCl] showed an Euclidean distance of 1.
In the case of `O=C(/C=C/c1ccc(O)c(O)c1)OCCc1ccccc1` [Caffeic Acid Phenethyl Ester], the Euclidean distance was 1.18.
Next, `C[C@H](N[C@@H](CCc1ccccc1)C(=O)O)C(=O)N1CCC[C@H]1C(=O)O` [Enalaprilat Dihydrate]: 1; `O=c1c(-n2ccnn2)c[nH]n1-c1cc(N2CCOCC2)ncn1` [Molidustat (BAY 85-3934)]: 1.19; `COCC(=O)Nc1cc(Sc2ccccc2)ccc1N=C(NC(=O)OC)NC(=O)OC` [Febantel]: 1.15.
In turn, `OCc1cc([C@@H](O)CNCCCCCCOCCOCc2c(Cl)cccc2Cl)ccc1O` [Vilanterol Trifenate] came in with an Euclidean distance of 1.76.
As for `Nc1c(CC(=O)O)cccc1C(=O)c1ccc(Br)cc1` [Bromfenac Sodium], the figure is 1.75; as for `COc1c(C)c2c(c(O)c1C/C=C(\C)CCC(=O)OCCN1CCOCC1)C(=O)OC2` [Mycophenolate Mofetil], 3.19.
Turning to `CO/N=C(\C(=O)N[C@@H]1C(=O)N2C(C(=O)O)=C(CSc3nc(C)c(CC(=O)O)s3)CS[C@H]12)c1csc(N)n1` [Cefodizime Sodium], the Euclidean distance was 0.754.
Next, `CC(C)=CCOc1ccc(/C=C/C(=O)c2ccc(OCC=C(C)C)cc2OCC(=O)O)cc1` [Sofalcone]: 1.08; `CC(C)(F)C[C@H](N[C@@H](c1ccc(-c2ccc(S(C)(=O)=O)cc2)cc1)C(F)(F)F)C(=O)NC1(C#N)CC1` [Odanacatib (MK-0822)]: 0.985.
Next, `CONC(=O)Nc1ccc(-c2sc3c(c2CN(C)C)c(=O)n(-c2ccc(OC)nn2)c(=O)n3Cc2c(F)cccc2F)cc1` [Relugolix]: 1.3.
Next, `Cc1ccc(NC(=O)c2ccc(CN3CCN(C)CC3)cc2)cc1Nc1nccc(-c2cccnc2)n1` [Imatinib Mesylate (STI571)]: 1.55; `C#Cc1cccc(Nc2ncnc3cc(OCCOC)c(OCCO)cc23)c1`: 2.03; `CC(C)(O)c1cc(Nc2cc(Oc3cn(C4CC4)nc3C3CCOCC3)ccn2)ccn1`: 1.36.
Turning to `Cc1cc(Nc2nc(N[C@@H](C)c3ccc(F)cc3)c(C#N)cc2F)n[nH]1`, the Euclidean distance was determined as 2.77.
Next, `Nc1nc(F)nc2c1ncn2[C@@H]1O[C@H](CO)[C@@H](O)[C@@H]1O` [Fludarabine]: 1.63; `Nc1nc2c(ncn2COC(CO)CO)c(=O)[nH]1` [Ganciclovir]: 3.37.
As for `Cc1cc(NS(=O)(=O)c2ccc(N)cc2)nc(C)n1` [sulfaisodimidine], the figure is 0.686.
Next, `O=C(c1ccc(C(=O)N2CCC(N3CCCC3)CC2)c(Nc2ccccc2)c1)N1CCC(N2CCCC2)CC1`: 0.678; `O=C(N/N=C/c1ccc([N+](=O)[O-])o1)c1ccc(O)cc1` [Nifuroxazide]: 1.2; `CCCCCCCCOc1ccccc1C(=O)Nc1ccc(C(=O)OCC[N+](C)(CC)CC)cc1` [Otilonium Bromide]: 1.03.
Consider `c1ccc(-c2ccc(C(c3ccccc3)n3ccnc3)cc2)cc1` (centres undefined) [Bifonazole], for which the Euclidean distance came out at 1.31.
As for `O=C(O)CCCc1cc2cc(Cl)ccc2n1S(=O)(=O)c1ccc2ncsc2c1` [Lanifibranor(IVA-337)], the figure is 1.53; as for `CCC[C@H](N[C@H]1CCc2cc(F)cc(F)c2C1)C(=O)Nc1cn(C(C)(C)CNCC(C)(C)C)cn1`, 2.26.
As for `CNS(=O)(=O)CCc1ccc2[nH]cc(C3CCN(C)CC3)c2c1` [Naratriptan], the figure is 1.33.
As for `Cc1nc(Nc2ccc(F)cc2)nc(N2CCc3ccccc3C2C)c1C` (centres undefined) [Revaprazan Hydrochloride], the figure is 1.13.
`NCc1ccc(S(N)(=O)=O)cc1` [Mafenide hydrochloride]: the Euclidean distance was determined as 1.46.
